# According to PubChem BioAssay:
# The source made the active and inactive calls.
# What was measured:
# [1] = test system: Human papillomavirus type 1a protein E7 (residues 44-93); experiment: HPV1a E7 fragment binders on microarrays, primary screen, biochemical, small-molecule microarray, residues 44-93, 635 nm fluorescence (AID 1108); settings: small-molecule microarray binding, fluorescence 635 nm; higher = more signal;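 further: E7 fragment applied at 1 µg/mL in TBST for 1 h at 4 C; score combines spot fluorescence with its signal to noise ratio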
# [2] = modulators of HCV replicon luciferase signal, primary screen, HCV replication inhibitor project, Huh7 cells, luciferase reporter (AID 1109); settings: 48 h, higher = more signal;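 further: huh7 hepatoma cells harbouring a luciferase neomycin HCV replicon reporter; luciferase luminescence as measure of HCV replicon replication; test concentration not given here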
# [3] = biological target: Left-right determination factor 2 (Homo sapiens) (UniProt O00292); experiment: LEFTY2 binders on small-molecule microarrays, primary screen, biochemical, small-molecule microarray, 635 nm fluorescence scan (AID 1110); settings: LEFTY2 binding, higher = more signal
# Chain of Left-right determination factor 2 (Homo sapiens) (O00292 whole entry, looked up): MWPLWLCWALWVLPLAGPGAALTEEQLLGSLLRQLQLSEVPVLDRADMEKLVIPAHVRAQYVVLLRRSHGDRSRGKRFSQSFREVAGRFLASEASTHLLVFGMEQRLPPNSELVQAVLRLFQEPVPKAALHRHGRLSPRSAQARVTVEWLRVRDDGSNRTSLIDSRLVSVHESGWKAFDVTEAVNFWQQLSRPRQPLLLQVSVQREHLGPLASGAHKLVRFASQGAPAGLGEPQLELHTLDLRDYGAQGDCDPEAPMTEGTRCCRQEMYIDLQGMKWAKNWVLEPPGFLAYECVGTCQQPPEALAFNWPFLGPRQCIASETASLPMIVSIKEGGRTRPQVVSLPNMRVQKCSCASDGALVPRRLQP
# [4] = biological target: Calmodulin-1 (Homo sapiens) (UniProt P0DP23); experiment: CALM1 binders on microarrays, EGTA buffer, profiling panel, biochemical, small-molecule microarray, Cy5-labelled CALM1 (AID 1111); settings: Cy5-CALM1 binding fluorescence, higher = more signal;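 further: labelled calmodulin applied in Tris saline Tween buffer holding calcium plus EGTA and DTT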
# [5] = biological target: Calmodulin-1 (Homo sapiens) (UniProt P0DP23); experiment: calcium-bound CALM1 binders on microarrays, profiling panel, artefact control for SMM control-protein annotation, biochemical, small-molecule microarray, Cy5-labelled CALM1, plus calcium (AID 1112); settings: Cy5-CALM1 binding fluorescence, higher = more signal;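 further: score merges spot fluorescence with signal to noise from triplicate slides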
# [6] = small-molecule microarray binders of probe aWnt5a, primary screen, biochemical, biotinylated probe, 635/667 nm fluorescence (AID 1113); settings: higher = more signal;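 further: score merges 667 nm fluorescence intensity with signal-to-noise per printed feature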
# [7] = small-molecule microarray binders of probe aShh, primary screen, biochemical, biotinylated probe, 635/667 nm fluorescence (AID 1114); settings: higher = more signal;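 further: probe is biotin-labelled aShh protein from a stem cell growth factor screen; measures binding of labelled protein to compounds printed on the slide; score merges feature fluorescence at 667 nm with signal-to-noise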
# [8] = small-molecule microarray binders of probe aNog, primary screen, biochemical, biotinylated probe, 635/667 nm fluorescence (AID 1115); settings: higher = more signal;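 further: probe is biotinylated aNog protein used at 0.15 µg/mL for 1 h at 4 C; z-score combines 667 nm fluorescence of each spot with its signal to noise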
# [9] = biological target: Torsin-1A-interacting protein 1 (Homo sapiens) (UniProt Q5JTV8); experiment: LAP1 binders from COS7 cell lysate, primary screen, small-molecule microarray, 635/667 nm fluorescence (AID 1116); settings: COS7-hLAP1 lysate binding, 635 nm fluorescence, higher = more signal
# Chain of Torsin-1A-interacting protein 1 (Homo sapiens) (Q5JTV8 whole entry, looked up): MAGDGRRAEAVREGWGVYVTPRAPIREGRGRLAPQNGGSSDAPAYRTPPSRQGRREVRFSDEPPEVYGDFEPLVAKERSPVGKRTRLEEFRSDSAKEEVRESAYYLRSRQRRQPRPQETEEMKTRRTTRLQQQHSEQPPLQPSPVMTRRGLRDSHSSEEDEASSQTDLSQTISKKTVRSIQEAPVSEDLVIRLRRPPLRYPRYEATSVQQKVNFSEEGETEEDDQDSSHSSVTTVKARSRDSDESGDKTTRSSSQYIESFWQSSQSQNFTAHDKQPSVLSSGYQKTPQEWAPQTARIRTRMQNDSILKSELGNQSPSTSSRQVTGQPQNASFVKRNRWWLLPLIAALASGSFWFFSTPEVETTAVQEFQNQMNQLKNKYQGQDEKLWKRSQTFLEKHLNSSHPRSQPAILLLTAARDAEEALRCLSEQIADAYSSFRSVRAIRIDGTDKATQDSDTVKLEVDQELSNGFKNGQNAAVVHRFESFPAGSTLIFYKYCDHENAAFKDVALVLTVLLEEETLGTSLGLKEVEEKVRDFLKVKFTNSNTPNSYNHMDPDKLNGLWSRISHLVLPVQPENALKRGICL
# [10] = biological target: Alpha-bungarotoxin (Bungarus multicinctus) (UniProt P60615); experiment: alpha-bungarotoxin binders on microarray, profiling panel, artefact control for SMM control protein annotation, biochemical, small-molecule microarray, Alexa647 label, 635/667 nm fluorescence (AID 1117); settings: alpha-BTX-A647 binding fluorescence, higher = more signal
# Chain of Alpha-bungarotoxin (Bungarus multicinctus) (P60615 whole entry, looked up): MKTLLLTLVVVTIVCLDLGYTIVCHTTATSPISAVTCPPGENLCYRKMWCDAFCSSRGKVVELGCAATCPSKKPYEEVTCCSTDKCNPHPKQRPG
# Albumin (Bos taurus) = Albumin (Bos taurus) (UniProt P02769); experiment: bovine serum albumin binders on microarray, profiling panel, artefact control for SMM control protein annotation, biochemical, small-molecule microarray, Alexa647 label, 635/667 nm fluorescence (AID 1118); settings: BSA-A647 binding, fluorescence 635 nm, higher = more signal;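 further: score merges 667 nm emission intensity and signal-to-noise per printed compound spot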
# Chain of Albumin (Bos taurus) (P02769 whole entry, looked up): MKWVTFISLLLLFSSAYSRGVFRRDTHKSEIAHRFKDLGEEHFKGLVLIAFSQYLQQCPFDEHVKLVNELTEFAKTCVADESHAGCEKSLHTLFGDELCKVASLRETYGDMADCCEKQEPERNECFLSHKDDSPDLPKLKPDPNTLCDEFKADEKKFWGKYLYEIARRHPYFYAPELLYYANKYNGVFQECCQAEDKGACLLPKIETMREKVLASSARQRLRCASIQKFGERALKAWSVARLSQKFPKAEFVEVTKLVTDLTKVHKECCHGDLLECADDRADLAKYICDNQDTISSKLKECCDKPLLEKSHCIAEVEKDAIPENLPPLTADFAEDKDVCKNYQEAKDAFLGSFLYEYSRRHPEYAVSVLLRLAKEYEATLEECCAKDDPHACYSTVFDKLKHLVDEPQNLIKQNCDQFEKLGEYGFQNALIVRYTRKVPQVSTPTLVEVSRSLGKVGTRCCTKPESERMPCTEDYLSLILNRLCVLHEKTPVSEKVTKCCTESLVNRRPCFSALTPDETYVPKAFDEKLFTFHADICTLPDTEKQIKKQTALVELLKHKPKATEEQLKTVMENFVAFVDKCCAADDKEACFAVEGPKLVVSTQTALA
# [11] = small-molecule microarray binders of probe aXIP, primary screen, biochemical, NeuroSMM set, 635/667 nm fluorescence (AID 1119); settings: higher = more signal, called active from +8 up or from −8 down;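 further: probe is the protein aXip251-270 applied at 1 µg/mL to compound-printed slides; binding of probe to printed compounds measured as 667 nm fluorescence plus signal to noise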
# [12] = small-molecule binders of probe aNOTCH3, primary screen, biochemical, small-molecule microarray, 635/667 nm fluorescence (AID 1120); settings: higher = more signal;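 further: probe is a biotin-tagged antibody raised against NOTCH3 rather than NOTCH3 protein; score merges spot fluorescence near 667 nm with spot signal to noise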
# [13] = small-molecule binders of probe aNOTCH2, primary screen, biochemical, small-molecule microarray, 635/667 nm fluorescence (AID 1121); settings: higher = more signal;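 further: score merges feature fluorescence read at 667 nm with its signal to noise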
# [14] = biological target: Carbonic anhydrase 2 (Homo sapiens) (UniProt P00918); experiment: CAII small-molecule binders, profiling panel, biochemical, small-molecule microarray, Alexa647-labelled CAII (AID 1122); settings: CAII-A647 binding fluorescence, higher = more signal
# [15] = COS7 lysate on small-molecule microarray, probe aHis, 635 nm (AID 1123); settings: COS7 cell lysate, fluorescence, higher = more signal;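 further: z-score combines 667nm fluorescence intensity with signal-to-noise per printed compound spot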
# [16] = compound binding in COS7 lysate, probe aLAP1, primary screen, cell lysate, small-molecule microarray (AID 1124); settings: probe aLAP1, fluorescence, higher = more signal;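 further: lysate comes from COS7 cells expressing LAP1 and is applied at 0.3 µg/mL; score merges spot fluorescence near 667 nm with signal-to-noise over triplicate slides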
# Sam68 (KHDRBS1) = experiment: Sam68 small-molecule binders, primary screen, biochemical, small-molecule microarray, 635 nm fluorescence (AID 1125); settings: small-molecule microarray binding, higher = more signal;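 further: score merges 667 nm channel intensity with signal to noise over triplicate slides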
# [17] = test system: Chordin-like protein 2 (CHRDL2); experiment: CHRDL2 small-molecule binders, primary screen, biochemical, small-molecule microarray, 635 nm fluorescence (AID 1126); settings: small-molecule microarray binding, fluorescence 635 nm; higher = more signal;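 further: printed compound slides probed with Chrdl2 protein at 4 µg/mL for 1 h at 4 C; score merges 667 nm emission intensity with signal to noise over three replicate slides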
# [18] = biological target: Concanavalin-A (Canavalia ensiformis) (UniProt P02866); experiment: ConA small-molecule binders, primary screen, artefact control for SMM control protein annotation, biochemical, small-molecule microarray, Alexa647 label, 635 nm (AID 1127); settings: ConA-A647 binding fluorescence, higher = more signal;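 further: z combines 667 nm emission intensity with signal-to-noise across three replicate slides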
# Chain of Concanavalin-A (Canavalia ensiformis) (P02866 whole entry, looked up): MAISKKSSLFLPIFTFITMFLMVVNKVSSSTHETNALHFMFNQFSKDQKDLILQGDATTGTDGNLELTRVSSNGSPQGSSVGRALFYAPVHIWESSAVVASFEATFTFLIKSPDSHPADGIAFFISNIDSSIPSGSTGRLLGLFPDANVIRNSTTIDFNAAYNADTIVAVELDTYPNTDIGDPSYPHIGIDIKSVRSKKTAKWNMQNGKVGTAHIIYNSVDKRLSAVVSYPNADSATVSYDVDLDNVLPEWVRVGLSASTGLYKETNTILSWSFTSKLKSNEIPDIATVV
SMILES,composite z-score [1],z-score [2],composite z-score [3],composite z-score [4],composite z-score [5],composite z-score [6],composite z-score [7],composite z-score [8],composite z-score [9],composite z-score [10],composite z-score (Albumin (Bos taurus)),composite Z-score [11],composite z-score [12],composite z-score [13],composite z-score [14],composite z-score [15],composite z-score [16],composite z-score (Sam68 (KHDRBS1)),composite z-score [17],composite z-score [18]
COc1ccc([Si](C)(C)[C@@H]2[C@@H](CC(=O)N3CCC[C@H]3CO)O[C@]3(C(=O)N(Cc4ccc(N5CCOC5=O)cc4)c4ccccc43)[C@H]2C)cc1,1.06,-1.58,0.327,1.08,0.461,-0.175,0.0121,-0.402,1.1,0.931,0.746,0.408 (inactive),-0.0362,-0.136,0.408,1.02,0.373,1.31,0.509,0.884
CC(C)NC(=O)[C@@H]1c2ccccc2C(=O)N(Cc2ccc(OC(F)(F)F)cc2)[C@H]1c1ccc(CO)cc1,0.973,-0.779,0.39,0.1,-0.126,0.265,0.637,-0.486,0.673,0.589,-0.215,-0.194 (inactive),0.503,0.321,0.268,1.35,0.651,1.3,0.215,0.882
COc1ccc([Si](C)(C)[C@@H]2[C@@H](CC(=O)N3Cc4ccccc4C[C@H]3CO)O[C@]3(C(=O)N(Cc4cccc(N5CCOC5=O)c4)c4ccccc43)[C@H]2C)cc1,1.02,-3.46,0.736,-0.695,-0.611,-0.0684,-0.0243,-0.397,0.0192,0.258,-0.699,0.844 (inactive),0.0016,-0.117,0.038,0.479,0.333,1.1,1.32,0.844
CC(C)OC(=O)CC(=O)CC(O)c1cccc([N+](=O)[O-])c1 (stereo not given),1.31,-1.6,0.117,0.834,0.17,0.264,0.418,-0.138,1.24,0.288,0.799,-0.144 (inactive),0.241,-0.177,0.633,0.707,-0.107,1.22,0.01,0.828
COC(=O)[C@@]1(Cc2ccc(F)cc2)[C@H]2c3cc(C(=O)N4CCCC4)n(CCc4ccccn4)c3C[C@H]2CN1C(=O)c1ccccc1,0.724,-0.74,-0.27,1.16,0.42,0.136,0.887,1.53,0.294,0.0045,0.634,0.191 (inactive),0.0488,0.186,0.852,2.13,0.233,0.0315,-0.163,0.222
COC(=O)[C@@]1(Cc2ccccc2)[C@H]2c3cc(C(=O)N4CCCC4)n(Cc4ccc(OC)c(OC)c4)c3C[C@H]2CN1C(=O)c1ccccc1,1.44,-2.27,-0.737,1.39,0.852,0.421,0.853,1.85,1.38,0.315,0.909,0.651 (inactive),1.11,0.204,0.853,3.22,0.382,1.04,-1.05,0.827
COCCOC(=O)N1C(=O)[C@@]2(c3cc(C#CCC(C(=O)OC)C(=O)OC)ccc31)[C@H](C(=O)Nc1nc3ccccc3s1)[C@H]1C(=O)O[C@H](c3ccccc3)[C@H](c3ccccc3)N1[C@@H]2c1ccc(OCCO)cc1,0.783,-2.03,1.21,1.34,-0.21,0.0377,0.0043,-0.0242,1.38,0.752,-0.978,1.21 (inactive),0.414,0.0328,0.487,1.24,0.705,1.29,1.32,1.18
[N-]=[N+]=Nc1ccccc1C[C@@]1(C(=O)NCc2ccccc2)N=C(c2ccc(OCCCO)cc2)O[C@@H]1c1ccccc1N=[N+]=[N-],-0.334,-3.01,-0.0656,1.69,0.683,0.33,0.171,1.18,1.19,1.97,0.913,0.605 (inactive),0.467,-0.0211,0.398,1.99,-0.136,1.14,-0.656,1.12
CN(C)CCCC[C@@H]1NC(=O)[C@@H]2C[C@H](C(=O)NCCCCCCNC(=O)CS)[C@H](c3ccc(O)cc3)N2C1=O,1.16,0.278,1.24,-0.383,-0.199,-0.275,-0.124,-0.0174,0.464,0.136,-0.868,0.0804 (inactive),-0.0682,-0.112,0.538,1.06,0.338,0.952,1.15,1.08
COc1ccc([Si](C)(C)[C@H]2[C@H](CC(=O)N3Cc4ccccc4C[C@H]3CO)O[C@@]3(C(=O)N(c4ccccc4)c4ccccc43)[C@@H]2C)cc1,1.35,-3.46,0.949,0.392,-0.987,0.127,-0.0119,-0.542,1.7,1.69,0.622,0.319 (inactive),0.204,-0.126,0.306,0.994,0.374,1.29,1.22,1.09
